# Structures can show the parent of a compound that is named as a salt.
# Tests used:
# Assay in all cases: thermal shift delta Tm vs DMSO control; higher = stronger stabilization (binding)
# Conditions in all cases: 12.5 µM; protein concentration 2 µM
# [1] = test system: LOC_OS01G01410-cb001
# Procedure, shortened: (§1)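 Thermal shift values come from differential scanning fluorimetry on purified rice kinase domains made in E. coli, with melting temperatures obtained from Boltzmann fits. Samples of 19.5 μl held 2 μM kinase, 100 mM potassium phosphate pH 7.5, 150 mM NaCl, 10% glycerol, 5 × SYPRO Orange and compound in DMSO, and were heated from 25°C to 95°C at 0.05°C/s. Each shift is a triplicate mean relative to the DMSO-only protein sample.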
# [2] = test system: LOC_OS01G02750-cb003
# Procedure, shortened: as §1
# [3] = test system: LOC_OS01G10900-cb004
# Procedure, shortened: as §1
# [4] = test system: LOC_OS01G13800-cb001
# Procedure, shortened: as §1
# [5] = test system: LOC_OS01G14860-cb001
# Procedure, shortened: as §1
# [6] = test system: LOC_OS01G21960-cb002
# Procedure, shortened: as §1
# [7] = test system: LOC_OS01G39600-cb002
# Procedure, shortened: as §1
# [8] = test system: LOC_OS01G48390-cb002
# Procedure, shortened: as §1
# [9] = test system: LOC_OS01G51400-cb002
# Procedure, shortened: as §1
# [10] = test system: T1, LOC_OS01G52050-cb004
# T1 sequence (whole entry): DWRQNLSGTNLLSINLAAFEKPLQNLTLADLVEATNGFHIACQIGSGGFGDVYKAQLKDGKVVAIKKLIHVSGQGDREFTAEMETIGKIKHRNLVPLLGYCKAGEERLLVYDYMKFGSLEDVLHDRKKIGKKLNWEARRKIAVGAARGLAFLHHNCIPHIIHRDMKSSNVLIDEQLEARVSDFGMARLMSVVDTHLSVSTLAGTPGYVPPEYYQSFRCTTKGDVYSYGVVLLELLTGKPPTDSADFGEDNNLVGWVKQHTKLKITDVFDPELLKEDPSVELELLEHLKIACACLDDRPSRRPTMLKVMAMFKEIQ
# Procedure, shortened: as §1
# 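Also: purified Escherichia coli-expressed rice kinase domain construct.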
SMILES,thermal shift delta Tm [1] [°C],thermal shift delta Tm [2] [°C],thermal shift delta Tm [3] [°C],thermal shift delta Tm [4] [°C],thermal shift delta Tm [5] [°C],thermal shift delta Tm [6] [°C],thermal shift delta Tm [7] [°C],thermal shift delta Tm [8] [°C],thermal shift delta Tm [9] [°C],thermal shift delta Tm [10] [°C]
Cn1cc(-c2ccc3nnc(C(F)(F)c4ccc5ncccc5c4)n3n2)cn1,1.27,-0.24,5.11,0.46,0.28,1.41,1.09,0.82,0.35,1.02
CCNc1nc(Nc2cc(F)c(C(=O)N3CCOCC3)cc2OC)ncc1C(F)(F)F,0.11,0.63,0.25,0.11,1.18,0.79,0.15,0.72,0.2,-0.2
CCN1CCN(Cc2ccc(-c3cc4c(N[C@H](C)c5ccccc5)ncnc4[nH]3)cc2)CC1,3.01,0.66,3.11,0.28,0.24,0.28,2.27,0.54,0.24,0.44
CC(C)S(=O)(=O)c1ccc2nccc(Nc3ccc4scnc4c3)c2c1,0.88,1.53,0.44,0.78,0.59,0.58,0.91,2.39,0.31,3.11
COc1ccc(Oc2cc(NCCC(F)(F)F)c3ncc(-c4ccc(C(=O)NC5CC5)c(C)c4)n3n2)c(F)c1F,0.28,1.7,-0.65,0.15,0.68,-0.46,1.84,0.14,0.75,1.81
CCN(CC)CCCCNc1ncc2cc(-c3cc(OC)cc(OC)c3)c(NC(=O)NC(C)(C)C)nc2n1,0.27,1.32,0.9,0.29,0.28,0.43,-0.12,1.3,0.23,0.11
CN1CCC(Nc2nc(Nc3ccc(Oc4ccccc4)cc3)c3c(=O)[nH]cc(Br)c3n2)CC1,1.56,2.82,0.27,0.59,2.99,2.71,0.76,2.51,0.72,4.93
COc1ncc(-c2ccc3nccc(-c4ccnnc4)c3c2)cc1NS(=O)(=O)c1ccc(F)cc1F,1.94,1.21,0.23,0.27,1.9,1.2,3.65,0.45,0.55,1.09
CC[C@@H]1C(=O)N(C)c2cnc(Nc3ccc(C(=O)NC4CCN(C)CC4)cc3OC)nc2N1C1CCCC1,1.63,-0.86,-0.01,-0.37,-0.16,0.05,0.36,-0.02,-0.01,0.06
N#CC[C@H](C1CCCC1)n1cc(-c2ncnc3[nH]ccc23)cn1,0.74,1.15,0.65,-0.01,1.62,1.47,0.6,0.4,-0.02,0.98
CC(C)=CC[C@@H](O)C1=CC(=O)c2c(O)ccc(O)c2C1=O [Shikonin],5.01,17.4,9.19,2.82,7.52,1.95,–,5.3,18.6,12.1
CN1CCN(c2ccc(Nc3cc(-c4cccc(-n5ccc6cc(C7CC7)cc(F)c6c5=O)c4CO)cn(C)c3=O)nc2)CC1,0.08,-0.04,0.34,-0.27,0.17,0.86,–,0.24,0.38,0.27
CO[C@H]1C[C@@H]2CC[C@@H](C)[C@@](O)(O2)C(=O)C(=O)N2CCCC[C@H]2C(=O)O[C@H]([C@H](C)C[C@@H]2CC[C@H](n3cnnn3)[C@H](OC)C2)CC(=O)[C@H](C)/C=C(\C)[C@@H](O)[C@@H](OC)C(=O)[C@H](C)C[C@H](C)/C=C/C=C/C=C/1C [Zotarolimus(ABT-578)],0.49,0.69,0.11,-0.04,0.22,1.09,–,1.07,0.06,1
CCn1c(C(=O)N(C2CC2)C2CC2)cc2c3c(ncn3C)c(Nc3cc(C)n(C)n3)nc21,0.37,1.05,-0.06,0.41,0.41,1.12,-0.02,0.34,0.23,0.97
FC(F)(F)c1ccc(Nc2nc3ccc(Oc4ccnc(-c5ncc(C(F)(F)F)[nH]5)c4)cc3[nH]2)cc1 [Raf265 derivative],2.22,8.8,2.77,3.55,4.58,3.8,6.13,4.75,–,8.78
Cc1ccc(C(=O)Nc2cccc(C(F)(F)F)c2)cc1Nc1nc(-c2cccnc2)nc2c1cnn2C,1.82,7.19,1.25,1.68,1.28,2.07,–,2.62,1.11,2.93
COc1cc(Nc2ncc(F)c(Nc3ccc4c(n3)N(COP(=O)(O)O)C(=O)C(C)(C)O4)n2)cc(OC)c1OC [R788 (Fostamatinib) Disodium],0.8,1.55,0.2,0.19,1.64,1.94,5.17,0.57,0.49,1.51
COc1cccc(-c2cc(=O)c3ccccc3o2)c1N,1.2,0.8,-0.05,0.1,0.1,-0.03,0.91,-0.01,0.02,0.01
CC(C)(C)c1cc(/C=C(\C#N)C(N)=S)cc(C(C)(C)C)c1O [Tyrphostin AG 879],2.99,5.43,4.19,2.01,2.28,1.97,–,1.74,0.42,4.16
CCCCCCCCc1ccc(CCC(N)(CO)CO)cc1 [Fingolimod (FTY720) HCl],-0.88,0.17,-0.2,-1.96,-1.24,-0.97,–,-0.85,-1.12,-0.88
O=C(NC[C@H](O)CO)c1ccncc1Nc1ccc(I)cc1F,0.13,0.07,1.79,0.34,0.16,0.66,-0.15,0.13,-0.03,0.02
CN1CCCN(C(=O)c2cccc(-c3ccc(/C=C4/C(=O)Nc5ccc(Cl)cc54)o3)c2)CC1,2.05,1.47,2.9,0.13,4.25,1.58,–,1.96,0.12,0.58
Oc1cc(O)cc(/C=C/c2ccc(O)c(O)c2)c1 [Piceatannol],1.39,1.52,0.74,1,1.02,-0.47,1.51,1.02,0.39,1.1

SMILES,thermal shift delta Tm [1] [°C],thermal shift delta Tm [2] [°C],thermal shift delta Tm [3] [°C],thermal shift delta Tm [4] [°C],thermal shift delta Tm [5] [°C],thermal shift delta Tm [6] [°C],thermal shift delta Tm [7] [°C],thermal shift delta Tm [8] [°C],thermal shift delta Tm [9] [°C],thermal shift delta Tm [10] [°C]
O=C(NCc1cccc(O)c1)Nc1nc(-c2ccncc2)cs1,1,1.02,0.6,-0.25,1.72,1.09,–,1.48,0.4,1.09
CCS(=O)(=O)c1cccc(-c2cc(C(=O)NC3CCN(C)CC3)c(C)c3[nH]c4ncc(C)cc4c23)c1,3.99,0.8,4.18,-0.51,4.38,2.97,0.89,2.14,0.16,6.44
O=C(O[C@@H]1Cc2c(O)cc(O)cc2O[C@@H]1c1cc(O)c(O)c(O)c1)c1cc(O)c(O)c(O)c1 [(-)-Epigallocatechin Gallate],0.41,–,-1.77,3.77,3.47,4.17,1.4,1.57,0.81,2.23
O=c1ccc2ccc(O)c(O)c2o1 [Daphnetin],0.85,–,0.22,0.62,0.62,1.18,-0.43,0.92,0.41,0.08
Nc1nc(N)c2nc(-c3cccc(O)c3)c(-c3cccc(O)c3)nc2n1,0.47,0.72,1.95,0.77,1,1.07,-0.28,0.4,0.49,1.16
Cn1c(Nc2ccc(C(F)(F)F)cc2)nc2cc(Oc3ccnc(-c4ncc(C(F)(F)F)[nH]4)c3)ccc21,2.71,15.5,2.13,3.67,5.02,4.72,5.68,4.18,–,6.02
Cc1ccc(NC(=O)Nc2cc(C(F)(F)F)ccc2F)cc1Nc1ccc2c(c1)NC(=O)/C2=C\c1ccc[nH]1,0,4.91,-0.66,3.11,2.49,4.16,2.94,3.2,–,4.68
Nc1nccc(Oc2ccc(NC(=O)c3c[nH]cc(-c4ccc(F)cc4)c3=O)cc2F)c1Cl,1.82,5.03,3.07,0.39,5.69,1.58,–,2.63,0.87,2.83
O=C(O)c1cc(O)c2c(c1)[C@@H]([C@H]1c3cc(C(=O)O)cc(O)c3C(=O)c3c(O[C@@H]4O[C@H](CO)[C@@H](O)[C@H](O)[C@H]4O)cccc31)c1cccc(O[C@@H]3O[C@H](CO)[C@@H](O)[C@H](O)[C@H]3O)c1C2=O [Sennoside B],4.96,27.3,6.66,2.08,4.72,3.52,–,4.78,–,8.22
CCc1ccc(/C=C2/SC(=S)NC2=O)cc1,1.69,1.03,2.03,0.53,1.38,1.74,–,0.63,0.67,1.47
O=S(=O)(NCCNC/C=C/c1ccc(Br)cc1)c1cccc2cnccc12,0.28,0.92,3.17,0.66,0.58,1.16,0.27,1.8,0.23,0.48
Cn1cnc2c(F)c(Nc3ccc(Br)cc3F)c(C(=O)NOCCO)cc21,0.1,0.45,0.02,-0.05,0.19,0.38,0.61,0.43,0.53,0.01
COC(=O)[C@]12CCC(C)(C)C[C@H]1[C@H]1C(=O)C=C3[C@@]4(C)C=C(C#N)C(=O)C(C)(C)[C@@H]4CC[C@@]3(C)[C@]1(C)CC2 [Bardoxolone Methyl],-2.64,0,-14.8,-0.32,-4.11,-0.25,–,-0.51,-7.84,-10.5
Cn1cc(-c2ccc3c(c2)CCN3C(=O)Cc2cccc(C(F)(F)F)c2)c2c(N)ncnc21,1.18,3.93,2.83,-0.12,0.47,0.33,0.17,0.89,-0.22,2.35
O=C(Nc1ccc(-c2ccnc(Nc3ccc(N4CCOCC4)cc3)n2)cc1)C1CCCN1 (stereo not given),-0.35,-0.13,0.59,-0.02,1.14,1.5,–,0.45,0.18,0.51
C=CC(=O)Nc1cccc(Oc2nc(Nc3ccc(N4CCN(C)CC4)cc3)ncc2Cl)c1,4.21,–,3.56,0.23,1.91,1.42,3.8,7.69,1.75,3.38
CC(=O)O/N=C1/C(c2c(O)[nH]c3cc(Br)ccc23)=Nc2ccccc21 [BIO-acetoxime],2.35,-1.15,-2.37,–,6.31,0.48,-0.05,3.95,0.25,0.12
O=c1[nH]nc(Sc2ncc([N+](=O)[O-])s2)n1-c1ccc2c(c1)OCCO2,1.48,–,8.23,1.65,2.21,1.25,–,2.84,-0.65,-3.66
Cc1cc(O)c2c(c1)C(=O)c1cccc(O)c1C2=O [Chrysophanic Acid],-0.01,-3.42,1.45,0.25,0.31,0.83,–,1.12,-0.16,-0.47
COc1cc2c(Nc3ccc(NC(=O)c4ccccc4)cc3)ncnc2cc1OCCCN1CCOCC1,2.69,0.98,-0.03,0.65,0.52,0.26,1.98,0.89,0.34,0.94
Cn1sc(=O)n(Cc2ccccc2)c1=O,-9.79,-0.38,–,0.24,-0.11,1.01,0.5,0.64,0.21,-0.28
Nc1ncnc2c1c(-c1cnc3[nH]ccc3c1)nn2C1CCCC1,1.35,1.16,2.01,0.12,1.82,1.28,0.43,2.52,0.19,1.48

# Reference: the supplement of paper PMC9694430
